# Source: publication PMC7826789 (International Journal of Molecular Sciences, 2021)
# Experiments:
# Settings in all cases: Compound Concentration (nM):1000
# AMPK-alpha1 = tested on: T1, AMPK-alpha1
# T1 construct: gene PRKAA1
# AMPK-alpha2 = tested on: T2, AMPK-alpha2
# T2 construct: gene PRKAA2
# ANKK1 = tested on: ANKK1
# ARK5 = tested on: T3, ARK5
# T3 construct: gene NUAK1
# ASK1 = tested on: T4, ASK1
# T4 construct: gene MAP3K5
# ASK2 = tested on: T5, ASK2
# T5 construct: gene MAP3K6
# AURKA = tested on: AURKA
# AURKB = tested on: AURKB
# AURKC = tested on: AURKC
# AXL = tested on: AXL
# BIKE = tested on: T6, BIKE
# T6 construct: gene BMP2K
# BLK = tested on: BLK
# BMPR1A = tested on: BMPR1A
# BMPR1B = tested on: BMPR1B
# BMPR2 = tested on: BMPR2
# BMX = tested on: BMX
# BRAF(V600E) = tested on: BRAF(V600E)
# BRAF = tested on: BRAF
# BRK = tested on: T7, BRK
# T7 construct: gene PTK6
# BRSK1 = tested on: BRSK1
# 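Note: KINOMEscan scanMAX binding as percent activity remaining versus control; lower means stronger binding.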
Structure (SMILES),Percent Control (AMPK-alpha1),Percent Control (AMPK-alpha2),Percent Control (ANKK1),Percent Control (ARK5),Percent Control (ASK1),Percent Control (ASK2),Percent Control (AURKA),Percent Control (AURKB),Percent Control (AURKC),Percent Control (AXL),Percent Control (BIKE),Percent Control (BLK),Percent Control (BMPR1A),Percent Control (BMPR1B),Percent Control (BMPR2),Percent Control (BMX),Percent Control (BRAF(V600E)),Percent Control (BRAF),Percent Control (BRK),Percent Control (BRSK1)
NS(=O)(=O)c1ccc(N/N=C2\C(=O)Nc3ccc(Cl)cc32)cc1 [GW280670X],100%,88%,97%,100%,100%,91%,91%,100%,100%,100%,100%,100%,100%,100%,100%,100%,92%,100%,100%,100%
COc1cc(C)c(N(C)C(=O)CN(C)C)cc1Nc1nc(Nc2cccc(F)c2C(N)=O)c2cc[nH]c2n1 [GSK2219385],100%,100%,94%,86%,100%,70%,85%,93%,90%,76%,77%,100%,93%,95%,91%,92%,82%,72%,100%,100%
Cl.O=S1CCN(Cc2ccc(-c3ccc4ncnc(Nc5ccc(OCc6ccccc6)c(F)c5)c4c3)o2)CC1 [GW576924A],100%,100%,88%,100%,100%,69%,100%,100%,100%,100%,100%,100%,100%,100%,100%,100%,65%,79%,100%,100%
NS(=O)(=O)c1ccc(Nc2ncc(-c3ccccc3)o2)cc1 [GW572399X],100%,95%,82%,100%,100%,77%,100%,43%,100%,100%,100%,89%,100%,83%,100%,100%,80%,95%,100%,100%
COc1cccc(-n2ncc3c(N/N=C/c4ccncc4)ncnc32)c1 [GW784752X],100%,86%,79%,96%,100%,62%,69%,89%,94%,100%,66%,45%,51%,0.1%,86%,100%,3.2%,6.5%,100%,18%
Cc1cc(O)cc(C)c1/C=C/c1cncc(C(N)=O)c1 [GW435821X],100%,83%,85%,100%,100%,79%,85%,100%,100%,100%,100%,59%,64%,4.4%,100%,100%,12%,23%,58%,94%
COc1cc2ncn(-c3cc(O[C@H](C)c4ccccc4Cl)c(C(N)=O)s3)c2cc1OC [GSK237701A],54%,100%,100%,29%,100%,97%,87%,38%,74%,50%,1.4%,68%,100%,88%,72%,75%,75%,100%,100%,76%
Cl.c1ccc(Cc2nc3ccc(Nc4ncnc5ccccc45)cc3[nH]2)cc1 [GR269666A],100%,100%,94%,100%,100%,77%,100%,100%,100%,100%,100%,100%,100%,100%,100%,100%,88%,100%,100%,100%
CN(C)CCNC(=O)Nc1ccc(N(C)c2ccnc(Nc3ccc(CS(C)(=O)=O)cc3)n2)cc1.Cl [GW830900A],87%,74%,88%,48%,100%,80%,8.8%,4.4%,4.5%,58%,5.1%,93%,100%,52%,100%,98%,100%,100%,96%,90%
CC1=C(C(=O)Nc2ccc3[nH]ncc3c2)C(c2ccc(Cl)c(Cl)c2)CC(=O)N1 (centres unmarked) [GSK299115A],67%,97%,100%,85%,98%,82%,45%,60%,56%,100%,100%,91%,100%,67%,69%,75%,82%,100%,70%,92%
